Sampled rows, rich in hits. Any-hit rate of the full collection: about 19%.
DT40 TDP1 no CPT – qHTS for Inhibitors of human tyrosyl-DNA phosphodiesterase 1 (TDP1): qHTS in cells in absence of CPT | Potency, µM (titrated, usually from 46.2 µM), hits mostly inhibitors | 15% of 420,000 active | AID 686978, 2013 | DT40 Tdp1-/- hTDP1 cells, no CPT, ATP luminescence, 48 h; note: nearly all actives have a fitted effect of over 55% in size
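Growth of hTDP1-complemented DT40 Tdp1-knockout cells is measured by ATP luminescence after at least 48 hr compound exposure at 37 °C, with DMSO substituting for the 20 nM CPT used in the parallel screen.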
DT40 TDP1 CPT – growth inhibition of DT40 Tdp1-/-;hTDP1 cells with camptothecin (screen for TDP1 inhibitors); 12% of 420,000 active; chicken DT40 Tdp1-/-;hTDP1 cells + 20 nM CPT, ATP luminescence, 48 h; AID 686979; Potency, µM (highest dose often 46.2 µM), most hits filed as inhibitors; note: nearly all actives have a fitted effect of over 55% in size
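Cell growth measured by CellTiter-Glo luminescence after a minimum 48 h, 37 C compound exposure with 20 nM CPT in Tdp1-knockout DT40 cells stably expressing hTDP1, seeded 400/well; qHTS titration format.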
TGFb inhibitor – TGF-b pathway inhibition | HepG2 CAGA-GFP TGF-b/SMAD3 reporter, GFP fluorescence, 18 h; TGF-beta stimulated, 500 pg/mL final | Potency, µM (titrated, usually from 46.1 µM), most hits filed as inhibitors | 1.2% of 410,000 active; note: nearly all actives have a fitted effect of over 65% in size
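HEPG2 CAGA-GFP cells (1000/well, DMEM with 1% FBS) were pre-incubated 2 h at 37 degrees C, given compound by pin tool, then stimulated with TGF-beta at 500 pg/mL final for 18 h before per-cell GFP fluorescence imaging.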
IL1B secr inh – inflammasome signaling inhibition, IL-1 beta readout. THP-1 LPS/ATP IL-1B secretion, AlphaLISA, 16 h; active compounds read low. activity change, % at 57.5 µM. 4.7% of 360,000 active. AID 743279; in the data active = activity change below about -50%; inconclusive = mostly about -30% to -49%
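THP-1 cells pretreated 1 hr with compounds (up to 57.5 uM final), then stimulated with LPS (250 ng/mL final) plus ATP (1.25 mM final); secreted IL-1B measured by AlphaLISA after 16 hr, decreased signal indicating inhibition.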
ASM inhibitor – blocks human secretory acid sphingomyelinase; P17405; placental ASM, HMU-PC fluorogenic substrate, 60 min; Potency, µM (series often up to 57.5 µM), usual class: inhibitors; 0.006% of 340,000 active; AID 504937
Target sequence (P17405 47-631 limits assumed): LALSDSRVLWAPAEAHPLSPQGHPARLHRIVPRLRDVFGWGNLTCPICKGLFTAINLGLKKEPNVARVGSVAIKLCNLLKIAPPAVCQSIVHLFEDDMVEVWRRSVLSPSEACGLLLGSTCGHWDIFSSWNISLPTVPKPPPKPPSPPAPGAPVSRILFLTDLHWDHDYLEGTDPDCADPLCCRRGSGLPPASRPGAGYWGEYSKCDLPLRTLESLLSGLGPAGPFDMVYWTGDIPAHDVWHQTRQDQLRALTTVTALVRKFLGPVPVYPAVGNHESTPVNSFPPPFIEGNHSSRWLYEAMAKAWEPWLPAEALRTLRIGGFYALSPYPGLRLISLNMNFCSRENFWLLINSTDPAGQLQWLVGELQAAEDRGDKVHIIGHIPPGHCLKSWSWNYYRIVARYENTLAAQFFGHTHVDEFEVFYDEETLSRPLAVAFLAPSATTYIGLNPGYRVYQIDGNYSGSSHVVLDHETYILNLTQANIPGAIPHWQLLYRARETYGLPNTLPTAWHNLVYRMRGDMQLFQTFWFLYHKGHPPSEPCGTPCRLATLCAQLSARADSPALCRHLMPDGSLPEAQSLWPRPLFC
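Human placenta-derived ASM enzyme was preincubated with compound for 10 minutes at room temperature, then given fluorogenic substrate HMU-PC0 (9 uM final) for 60 minutes at 37 °C; a pH 10 stop preceded fluorescence reading at Ex 386/Em 447 nm.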
HepG2 viability – kills HepG2 cells in TGF-b inhibitor counter-screen; HepG2 CAGA-GFP viability, ATP luminescence, 18 h; 0.76% of 410,000 active; Potency, µM (highest dose often 46.1 µM), most hits filed as cytotoxic
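CellTiter-Glo luminescence gave cytotoxicity after 18 hours at 37 degrees C. The cells were HepG2 CAGA-GFP in 1% FBS DMEM, stimulated with 500 pg/mL TGF-beta after compound addition. %Activity was normalised to no-cell wells (complete cell-killing) and DMSO (no toxicity), and curves were fitted and classified.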
Of the large screens only hits and unclear results are named; the others gave an inactive call. Unless noted, calls come from the whole dose curve; as a rule, active = well fitted curve in the direction sought with a large enough effect; inconclusive = small, poorly fitted or top-dose-only effect, or another doubt; inactive = no such curve, though single readings can be large; an effect the other way counts as inactive or inconclusive.

O=C(O)CCc1cccc2ccccc12	none (no result: IL1B secr inh, ASM inhibitor)
COc1ccc(C(=O)Nc2ccccc2C(=O)Nc2ccncc2)cc1	DT40 TDP1 no CPT 16µM, DT40 TDP1 CPT inconclusive (no result: ASM inhibitor)
CC(=O)c1cccc(NC(=O)C(C)OC(=O)c2cc(=O)[nH]c3ccccc23)c1 (configuration not stated)	none
CCN1CCN(c2c(S(=O)(=O)c3ccccc3)cnc3ccc(Cl)cc23)CC1	DT40 TDP1 no CPT inconclusive (no result: IL1B secr inh, ASM inhibitor)
O=C(NCCC1=CCCCC1)c1ccc2c(c1)N(Cc1ccc(Cl)cc1)C(=O)c1ccccc1S2=O (configuration not stated)	DT40 TDP1 no CPT inconclusive, DT40 TDP1 CPT inconclusive (no result: IL1B secr inh, ASM inhibitor)
COc1ccc(-c2cn3c(n2)sc2cc(C(=O)NC(C)C45CC6CC(CC(C6)C4)C5)ccc23)cc1 (configuration not stated)	DT40 TDP1 no CPT inconclusive, DT40 TDP1 CPT inconclusive (no result: IL1B secr inh, ASM inhibitor)
N#C/C(=C(/O)c1ccc([N+](=O)[O-])s1)c1nc2ccccc2[nH]1	DT40 TDP1 no CPT 1µM
CCc1nn(CC(=O)NCCN(CC(C)C)CC(C)C)c(=O)c2cc3sc(C)cc3n12	DT40 TDP1 no CPT 21µM, DT40 TDP1 CPT 15µM (no result: IL1B secr inh, ASM inhibitor)
N#C/C(=C\c1c(Cl)cccc1Cl)c1nn(-c2ccccc2)c(-n2cccc2)c1C#N	DT40 TDP1 no CPT 21µM, DT40 TDP1 CPT 26µM
Cc1ncsc1CCSc1n[nH]c(=O)n1-c1ccccc1	DT40 TDP1 CPT inconclusive
CCc1ccc(CNC(=O)c2c3c(nc4ccccc24)C(=O)N(C2CCCCC2)C3)cc1	DT40 TDP1 no CPT 16µM, DT40 TDP1 CPT inconclusive, TGFb inhibitor inconclusive (no result: IL1B secr inh, ASM inhibitor)
CCOC(=O)Cc1ccc(Nc2nc3cc(-c4sccc4C)sc3c(=O)n2C)cc1	DT40 TDP1 no CPT 3.7µM, DT40 TDP1 CPT 2.9µM, TGFb inhibitor inconclusive (no result: ASM inhibitor)
COc1ccc(OCC(=O)OCC(=O)NC2CCCC2)cc1	none
Cc1cccc(NC(=O)Nc2nnc(N3CCCCC3C)s2)c1C (configuration not stated)	DT40 TDP1 no CPT inconclusive
COc1ccc(Cl)cc1NC(=O)c1cc2ccc3ccc(C)[nH]c3c2n1	DT40 TDP1 no CPT 23µM, DT40 TDP1 CPT inconclusive, TGFb inhibitor inconclusive (no result: IL1B secr inh, ASM inhibitor)
O=C(NCc1ccco1)C1C(=O)Nc2ccccc2C(=O)N1C1CCCCC1 (configuration not stated)	none (no result: TGFb inhibitor, ASM inhibitor, HepG2 viability)
COc1ccc(OC)c(NC(=O)CCNS(=O)(=O)c2cc(Br)cnc2N)c1	none
COC1=C(Nc2ccc(OC)cc2)C(=O)c2ccccc2C1=O	DT40 TDP1 no CPT 14.6µM, DT40 TDP1 CPT 29.1µM, TGFb inhibitor 15.8µM, IL1B secr inh inconclusive
O=C(NCc1cccnc1)c1ccc(NC(=O)c2ccc(Br)cc2)cc1	DT40 TDP1 no CPT 15µM, DT40 TDP1 CPT 9.2µM
O=C(c1ccccc1)N1CCCCC1	none
CCOCCc1nn2c(=O)cc(COC(=O)c3ccccc3NC(=O)c3ccc(C)cc3)nc2s1	none (no result: IL1B secr inh, ASM inhibitor)
Cn1c(-c2ccccn2)[n+](C)c2ccccc21	none
COc1ccccc1N1CCN(C(=O)c2ccc(COc3cccc4c3OC(C)(C)C4)cc2)CC1	DT40 TDP1 no CPT 16µM, DT40 TDP1 CPT inconclusive, TGFb inhibitor inconclusive, IL1B secr inh inconclusive
Cc1ccc(OCc2ccc(C(=O)NCc3cccnc3)cc2)cc1C	DT40 TDP1 no CPT 5.2µM, DT40 TDP1 CPT 3.3µM, TGFb inhibitor inconclusive, IL1B secr inh -54

Screening results: PubChem BioAssay, National Center for Advancing Translational Sciences (NCATS)
